Structures can show the parent of a compound that is named as a salt.
system: S. cerevisiae AD1-9 (efflux-pump deficient), vegetative growth in YPD; test: growth sensitivity score (doubling time z-score vs DMSO controls); higher = slower growth, strongly negative scores also mark growth inhibition (complete suppression), active = hit call of the paper
Outline: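 Optical density of Saccharomyces cerevisiae cultures in microtiter plates was followed every 15 min for 24 hours after seeding at an OD600 of 0.065. Eight solvent-only wells were run per experiment. Growth sensitivity scores were found by subtracting the solvent-only mean from the compound mean and dividing by the solvent-only standard deviation.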

| SMILES | growth sensitivity score |
| --- | --- |
| CN(C)CC[C@@H](c1ccc(Cl)cc1)c1ccccn1 [Dexchlorpheniramine maleate] (stock concentration (mM, diluted 1:100): 7) | -0.12 (inactive) |
| COCC1=C(C(=O)OC(C)OC(=O)OC(C)C)N2C(=O)[C@@H](NC(=O)/C(=N\OC)c3csc(N)n3)[C@H]2SC1 (some centres not stated) [Cefpodoxime proxetil] (stock concentration (mM, diluted 1:100): 7.7) | -0.15 (inactive) |
| CC(C(=O)O)c1ccc(-c2ccccc2)c(F)c1 (configuration not stated) [Flurbiprofen] (stock concentration (mM, diluted 1:100): 11.4) | 0.77 (inactive) |
| C[C@@H]1O[C@@H](OC[C@H]2O[C@@H](Oc3c(-c4ccc(O)c(O)c4)oc4cc(O)cc(O)c4c3=O)[C@H](O)[C@@H](O)[C@@H]2O)[C@H](O)[C@H](O)[C@H]1O [Rutin] (stock concentration (mM, diluted 1:100): 10) | 0.28 (inactive) |
| CC(C)Oc1ccc2c(=O)c(-c3ccccc3)coc2c1 [Ipriflavone] (stock concentration (mM, diluted 1:100): 10) | 3.44 (active) |
| CC(C)(C)NC(=O)[C@@H]1CN(Cc2cccnc2)CCN1C[C@@H](O)C[C@@H](Cc1ccccc1)C(=O)N[C@H]1c2ccccc2C[C@H]1O [Indinavir sulphate] (stock concentration (mM, diluted 1:100): 8.6) | -2.58 |
| Clc1ccc(CO/N=C(\Cn2ccnc2)c2ccc(Cl)cc2Cl)c(Cl)c1 [Oxiconazole nitrate] (stock concentration (mM, diluted 1:100): 10) | 47.9 (active) |

Reference: the supplement of paper PMC3414501
